Read-out in assay [1]: UDP glucuronosyltransferase (UGT1A1), UGT1A1 (gene 54658)
In words: LTEA_HepaRG_UGT1A1: Life Technologies and Expression Analysis (LTEA) Assay for UDP glucuronosyltransferase (UGT1A1) using HepaRG (AID 2283538; active means hit-call score of the fitted dose curve at least 0.9, where 1 is the maximum; inactive means score below 0.9). The note with it: mRNA level, 48 h; actives raise or lower the signal. In a few lines: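 Differentiated human HepaRG cells in serum-free induction medium were exposed in duplicate for 48 h to eight half-log concentrations up to 100 uM in 0.5% DMSO. UGT1A1 mRNA was quantified by TaqMan qRT-PCR, normalized to ACTB, GAPDH and POLR2A, and fitted bidirectionally against DMSO.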

Read-out in assay [2]: UDP glucuronosyltransferase (UGT1A6), UGT1A6 (gene 54578)
In words: LTEA_HepaRG_UGT1A6: Life Technologies and Expression Analysis (LTEA) Assay for UDP glucuronosyltransferase (UGT1A6) using HepaRG (AID 2283539; active means hit-call score of the fitted dose curve at least 0.9, where 1 is the maximum; inactive means score below 0.9). The following applies: mRNA level, 48 h; actives raise or lower the signal. The essentials: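 Measures mRNA change in HepaRG hepatic cells exposed 48 h to chemicals (eight-point, maximum 100 uM, 0.5% DMSO vehicle) in serum-free induction medium. Expression normalized to endogenous controls; DMSO served as negative control and baseline.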

Read-out in assay [3]: X-box binding protein 1 (XBP1), XBP1 (gene 7494)
In words: LTEA_HepaRG_XBP1: Life Technologies and Expression Analysis (LTEA) Assay for X-box binding protein 1 (XBP1) using HepaRG (AID 2283540; active means hit-call score of the fitted dose curve at least 0.9, where 1 is the maximum; inactive means score below 0.9). The note with it: mRNA level, 48 h; actives raise or lower the signal. The essentials:
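Eight concentrations (half-log, highest 100 uM, 0.5% DMSO) tested in duplicate on HepaRG cells over 48 h in serum-free induction medium; qRT-PCR of XBP1 normalised to ACTB, GAPDH, POLR2A.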

Assay [4] is described as follows: LTEA_HepaRG_LDH_cytotoxicity: Cytotoxicity Assessment in the Life Technologies and Expression Analysis (LTEA) Assay (AID 2283563). In a few lines:
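Spent-medium LDH after 48 h chemical exposure of HepaRG cells in serum-free induction medium; eight concentrations, half-log dilutions from 100 uM, duplicate wells, fitted upward relative to 0.5% DMSO.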

Assay [5] can be described thus: ATG_XTT_Cytotoxicity: Cytotoxicity Assessment in the Attagene TRANS-FACTORIAL HepG2 Assay (AID 2283584). In a few lines: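 24 h chemical exposure of reporter-transfected HepG2; XTT signal loss vs DMSO indicates cytotoxicity.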
Assay [6] is described as follows: TOX21_p53_BLA_p2_viability: Viability Assessment in the Tox21 HCT-116 p53 Agonism Beta-lactamase Assay, Phase 2 (AID 2283591).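 Further: compound exposure lasted 16 h at 37 °C; actives lower the ATP signal meaning cytotoxicity.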 The essentials: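 HCT116 p53-bla cells, 4000/well, dosed after 5 h plating (217-fold dilution of DMSO stocks) and incubated 16 h at 37C. Viability taken as cellular ATP by CellTiter-Glo luminescence after 30 min RT; signal loss marks cytotoxicity.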

Assay [7] can be described thus: TOX21_p53_BLA_p3_viability: Viability Assessment in the Tox21 HCT-116 p53 Agonism Beta-lactamase Assay, Phase 3 (AID 2283593).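 Further: cells exposed to compound for 16 h before reading.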 The essentials:
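HCT116 cells, 4000/well, dosed 5 h after plating by pin transfer (217-fold dilution from DMSO stock) and incubated 16 h at 37C, 5% CO2. Viability read as ATP luminescence with CellTiter-Glo after 30 min at room temperature.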

Assay [8] concerns the target Cellular tumor antigen p53 (Homo sapiens) (UniProt P04637). In words: TOX21_p53_BLA_p3_ratio: Tox21 HCT-116 p53 Agonism Beta-lactamase Assay, Ratio, Phase 3 (AID 2283596). In a few lines: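 HCT116 p53-bla cells (4000/well) given compound in DMSO (217-fold dilution) after 5 h, incubated 16 h at 37C. CCF4-AM substrate 2 h at room temperature; 460/530 nm emission ratio, gain fitted against DMSO.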

Assay [9] can be described thus: TOX21_p53_BLA_p4_viability: Viability Assessment in the Tox21 HCT-116 p53 Agonism Beta-lactamase Assay, Phase 4 (AID 2283597).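 Further: hits lower the luminescence signal meaning cytotoxicity.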 The essentials: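 Luminescent ATP readout (CellTiter-Glo, 30 min, room temperature) in the same wells as the p53 bla ratio. HCT116 cells were treated for 16 h at 37C with DMSO-dissolved compounds.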
Assay [10] concerns the target Cellular tumor antigen p53 (Homo sapiens) (UniProt P04637). Kind of assay: TOX21_p53_BLA_p5_ratio: Tox21 HCT-116 p53 Agonism Beta-lactamase Assay, Ratio, Phase 5 (AID 2283599). In a few lines: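 HCT-116 p53-bla cells (4000/well) plated 5 h, dosed with compound (217-fold DMSO dilution) for 16 h at 37 C; CCF4-AM substrate 2 h at room temperature. Activity is the 460/530 nm emission ratio (405 nm excitation), fitted in gain-of-signal direction versus DMSO.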

Assay [11] can be described thus: TOX21_p53_BLA_p5_viability: Viability Assessment in the Tox21 HCT-116 p53 Agonism Beta-lactamase Assay, Phase 5 (AID 2283600). In a few lines: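 Seeded cells (4000/well) settle 5 h before compound addition. Plates then incubate 16 h at 37C, receive FRET substrate for 2 h, and finally CellTiter-Glo, with luminescence measured after a 30 min room-temperature incubation.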

Assay [12] can be described thus: Tanguay_ZF_120hpf_MORT_legacy: (Legacy) Oregon State University Tanguay Lab 120 Hour Post-fertilization zebrafish Assay for Mortality (AID 2283633).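 On AC50: fitted as increase in binary mortality versus DMSO negative control.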 The essentials:
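Single dechorionated Tropical 5D embryos were held with test chemical (0.64% DMSO final) from 6 to 120 hpf at 28C under foil. Deaths at 24 or 120 hpf were recorded as binary calls, analysed for increase over DMSO controls.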

The nature of assay [13]: Tanguay_ZF_120hpf_YSE_legacy: (Legacy) Oregon State University Tanguay Lab 120 Hour Post-fertilization zebrafish Assay for Yolk Sac Edema (AID 2283634). In a few lines:
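Single dechorionated embryos were held in sealed plates at 28C with test chemical (0.64% DMSO final) from 6 hpf until 120 hpf. Edema of the yolk sac was then recorded as a binary endpoint; non-mortality endpoints were skipped for dead embryos.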

Assay [14] is described as follows: Tanguay_ZF_120hpf_AXIS_legacy: (Legacy) Oregon State University Tanguay Lab 120 Hour Post-fertilization zebrafish Assay for Body Axis Malformation (AID 2283635). In a few lines:
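Each dechorionated embryo was exposed alone from 6 hpf, with DMSO at 0.64% (vol/vol) and trimethyltin chloride 5 uM as positive control. Axis malformation was recorded at 120 hpf unless the embryo had died.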

The nature of assay [15]: Tanguay_ZF_120hpf_EYE_legacy: (Legacy) Oregon State University Tanguay Lab 120 Hour Post-fertilization zebrafish Assay for Eye Malformation (AID 2283636).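 Further: binary presence or absence of eye malformation scored by brightfield in 120 hpf larvae.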 The essentials:
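Dechorionated Tropical 5D zebrafish embryos, one per well from 6 hpf, static exposure to 120 hpf at 28C, 0.64% DMSO. Eye malformation scored present/absent by brightfield; dead embryos not scored.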

A short description of assay [16]: Tanguay_ZF_120hpf_SNOU_legacy: (Legacy) Oregon State University Tanguay Lab 120 Hour Post-fertilization zebrafish Assay for Snout Malformation (AID 2283637). The essentials:
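Dechorionated tropical 5D wild-type zebrafish embryos exposed statically from 6 to 120 hpf at 28C, one per well, in 0.64% DMSO. Snout malformation scored as present/absent by brightfield at 120 hpf; dead embryos not scored.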

The nature of assay [17]: Tanguay_ZF_120hpf_JAW_legacy: (Legacy) Oregon State University Tanguay Lab 120 Hour Post-fertilization zebrafish Assay for Jaw Malformation (AID 2283638). The essentials:
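Wild-type 5D embryos, chorion removed at 4 hpf, dosed singly from 6 hpf; 28C static, sealed, foil-covered, to 120 hpf. Endpoint: jaw defect yes/no (brightfield); mortality excludes scoring.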

Assay [18] in a line: Tanguay_ZF_120hpf_OTIC_legacy: (Legacy) Oregon State University Tanguay Lab 120 Hour Post-fertilization zebrafish Assay for Otic Vesicle Malformation (AID 2283639). The essentials: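 Tropical 5D wild-type zebrafish embryos were exposed statically in sealed, foil-covered plates at 28C until 120 hpf, with 0.64% (vol/vol) DMSO final. Otic vesicle malformation was scored present/absent by brightfield microscopy, with DMSO as baseline.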

Assay [19] deals with Cellular tumor antigen p53 (Homo sapiens) (UniProt P04637). Kind of assay: TOX21_p53_BLA_p2_ratio: Tox21 HCT-116 p53 Agonism Beta-lactamase Assay, Ratio, Phase 2 (AID 2283592). The essentials: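 Human colon HCT116 cells with an inducible p53 beta-lactamase reporter are exposed to test chemicals for 16 h at 37C. Reporter induction is read as the 460/530 nm emission ratio after CCF4-AM loading, normalized to DMSO.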

For assay [20] the target is unchanged. In words: TOX21_p53_BLA_p4_ratio: Tox21 HCT-116 p53 Agonism Beta-lactamase Assay, Ratio, Phase 4 (AID 2283601). In a few lines:
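HCT-116 p53 beta-lactamase reporter cells (4000/well) preincubated 5 h, then compound (217-fold dilution of DMSO stock) for 16 h at 37C. CCF4-AM substrate added 2 h at room temperature; 460/530 nm emission ratio fitted upward versus DMSO.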

Where “and” joins values, the source holds several entries; their conditions need not be identical. Identical values can stand only once. Records with an inconclusive call do not appear. Where a structure was tested more than once in an assay, its records may differ in their call. Calls of active or inactive are those of the source. How the source made its calls, unless noted: active means hit-call score of the fitted dose curve at least 0.9, where 1 is the maximum; inconclusive means response in the unintended direction; inactive means score below 0.9.

Cellular tumor antigen p53 (Homo sapiens), sequence (P04637 whole entry, looked up): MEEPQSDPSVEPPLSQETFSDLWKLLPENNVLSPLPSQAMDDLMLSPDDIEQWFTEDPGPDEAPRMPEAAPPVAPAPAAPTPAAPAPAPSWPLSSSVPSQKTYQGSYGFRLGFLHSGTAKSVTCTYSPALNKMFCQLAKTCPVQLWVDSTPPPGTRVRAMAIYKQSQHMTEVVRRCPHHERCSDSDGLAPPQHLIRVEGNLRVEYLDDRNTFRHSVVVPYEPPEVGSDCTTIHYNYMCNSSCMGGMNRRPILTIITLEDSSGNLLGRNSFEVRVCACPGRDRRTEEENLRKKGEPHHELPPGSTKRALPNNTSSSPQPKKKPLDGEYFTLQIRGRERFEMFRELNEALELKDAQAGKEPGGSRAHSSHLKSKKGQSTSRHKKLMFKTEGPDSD

Take `CCCCC(CC)COP(=O)(OCC(CC)CCCC)OCC(CC)CCCC` (stereo not drawn): the AC50 in assay [1] was 13.3 µM (active). Further, the result in [2], in assay [3], in assay [4], in assay [5], in assay [6] and in assay [7] was inactive. Also, the result in assay [8], in assay [9], in assay [10], in [11], in [12] and in [13] was inactive. Moreover, the call in [14], in assay [15], in assay [16], in assay [17] and in [18] was inactive.

With `Oc1ccc(O)cc1`, the result in assay [1], in assay [2], in [3], in assay [4], in assay [5] and in assay [6] was inactive. For the same compound, the result in assay [19], in [8], in assay [10], in [13], in assay [15] and in assay [16] was inactive. For the same compound, the compound was called inactive in assay [17] and in assay [18]. Moreover, the concentration at half-maximal activity (AC50) is 72.8 µM (active) and 70 µM (active) in assay [6]; 20.2 µM (active) in assay [19]; 42.5 µM (active) and 61.1 µM (active) and 38.2 µM (active) in assay [7]; 21.4 µM (active) in assay [8]; 47.1 µM (active) and 70.6 µM (active) and 36.2 µM (active) in [9]; 17 µM (active) and 35.8 µM (active) and 37.7 µM (active) in assay [11]. The AC50 in [12] is 1.77 µM (active).

With `O=C1c2c(O)cccc2Cc2cccc(O)c21`, the call in [1], in assay [2], in assay [3], in assay [4], in assay [5] and in assay [6] was inactive. Further, the outcome in assay [19], in [7], in [8], in assay [9], in assay [10] and in assay [11] was inactive. Also, the compound was called inactive in [12], in assay [13], in [14], in assay [15], in assay [16] and in assay [17]. Moreover, in [18], the compound was called inactive.

Turning to `CCCC[C@H]1CN(CC2CCOCC2)C(=O)OC12CCN(C1(C)CCN(C(=O)c3c(C)ncnc3C)CC1)CC2`, the outcome in assay [1], in assay [2], in assay [3], in assay [4], in assay [5] and in [19] was inactive. Further, the compound was called inactive in assay [7], in assay [8], in assay [9], in [10], in assay [11] and in [20]. Besides, the compound was classed as inactive in assay [12], in assay [15], in assay [16], in assay [17] and in assay [18].

Regarding `CCCCc1nc2cccnc2n1Cc1ccc(-c2ccccc2-c2nnn[nH]2)cc1`, the AC50 in [1] was 18.8 µM (active). In addition, the compound was called inactive in assay [2], in [3], in [4], in [5], in [6] and in assay [19]. Besides, the outcome in assay [8], in assay [10], in [12], in assay [13], in [14] and in assay [15] was inactive. Also, the call in assay [16], in assay [17] and in assay [18] was inactive.

With `O=C(O)CN(CC(=O)O)CC(=O)O`, the compound was called inactive in assay [1], in [2], in [3], in [4], in assay [5] and in assay [6]. In addition, the outcome in [19], in assay [7], in assay [8], in assay [10], in assay [11] and in [12] was inactive. Moreover, the result in assay [13], in assay [14], in [15], in [16] and in assay [17] was inactive.

As a reminder, the AC50 is the concentration giving half of the maximal activity seen.

For the origin of these results see PubChem BioAssay (EPA / NIEHS).
